# In PubChem BioAssay (NCATS):
# Results filed as inconclusive are left out. A call without a number means that no potency is given here. Activity calls are given as the source filed them. Calls follow the shape of the dose curve; as a rule, active = well fitted curve in the direction sought with a large enough effect; inconclusive = small, poorly fitted or top-dose-only effect, or another doubt; inactive = no such curve, though single readings can be large; an effect the other way counts as inactive or inconclusive.
# Columns and labels:
# [1] = system: Zika virus NS2B-NS3 protease (linked construct); test: Confirmatory screen NINDS AMC qHTS for Zika virus inhibitors (AID 1347152);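 also: AMC fluorescence gain from cleaved Bz-Nle-KRR-AMC substrate over 15 min; top concentration of the series differs between compounds; nearly all actives have a fitted effect of over 70% in size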
# Method in brief: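 Purified NS2B-NS3 protease with NS2B hydrophilic domain linked to NS3 protease domain by flexible linker, 1 nM final in 10 mM Tris-HCl pH 8.0, 0.01% Tween 20. Compounds preincubated 15 min, room temperature; Bz-Nle-KRR-AMC 10 microM (Km 18.3 µM); 15-min fluorescence change, 4-parameter Hill fit.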
# [2] = system: Zika virus NS2B-NS3 protease (unlinked complex); test: Confirmatory screen GU AMC qHTS for Zika virus inhibitors (AID 1347153); also: nearly all actives have a fitted effect of over 70% in size
# Method in brief: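 Fluorescence change (ex 340/em 450 nm) over 15 min, ~20% substrate conversion, normalized to no-inhibitor and no-enzyme controls, then Hill-fitted. Unlinked protease at 25 nM; AMC peptide 10 µM.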
# [3] = Confirmatory screen NINDS Rhodamine qHTS for Zika virus inhibitors (AID 1347161); also: nearly all actives have a fitted effect of over 60% in size; also: potency is read from the fitted curve at half-maximal effect
# Method in brief: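 Purified linked NS2B-NS3 protease (NS2B hydrophilic domain joined to NS3 protease by flexible linker), 25 nM in 10 mM Tris-HCl pH 8.0, 0.01% Tween 20. Compounds titrated, 15 min preincubation at room temperature; 1.5 microM Rhodamine110 substrate, FITC fluorescence change over 15 min.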
# [4] = Vero cells viability qHTS for Zika virus inhibitors (AID 1347167)
# Method in brief: (§1)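 Counter-screen for cytotoxicity of hits from NS2B-NS3 protease qHTS. Overnight-attached cells (2.5 x 10^5 cells/mL, DMEM/4% FBS) were dosed in titration, incubated 24 to 48 hours, then assayed by CellTiter Glo.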
# [5] = HepG2 cells viability qHTS for Zika virus inhibitors (AID 1347168)
# Method in brief: as §1
# [6] = system: Zika virus NS2B-NS3 protease; test: Primary screen GU AMC qHTS for Zika virus inhibitors (AID 1347154); also: nearly all actives have a fitted effect of over 70% in size; also: potency is read from the fitted curve at half-maximal effect
# Method in brief: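 Unlinked Zika NS2B hydrophilic domain/NS3 protease domain noncovalent complex (25 nM final) in 10 mM Tris-HCl pH 8.0, 0.01% Tween 20, with AMC peptide substrate. Fluorescence (ex 340, em 450 nm) change over 15 min, room temperature; percent inhibition fitted to 4-parameter Hill equation.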
# [7] = system: Zika virus NS2B-NS3 protease (unlinked complex); test: Primary screen GU Rhodamine qHTS for Zika virus inhibitors: Unlinked NS2B-NS3 protease assay (AID 1347159); also: nearly all actives have a fitted effect of over 60% in size
# Method in brief: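 A qHTS format was used, with compound concentrations ranging up to 114 microM. Each compound was preincubated with 25 nM NS2B-NS3 protease, and the substrate was then added at 1.5 microM. Curves were fitted with a 4-parameter Hill model.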
# [8] = system: Zika virus NS2B-NS3 protease (linked construct); test: Primary screen NINDS Rhodamine qHTS for Zika virus inhibitors (AID 1347160); conditions: outcome: dose series up to 57.1 µM; also: nearly all actives have a fitted effect of over 55% in size
# Method in brief: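 Kinetic fluorescence (Ex 480 nm, Em 540 nm) over 15 min with 1.5 microM Rhodamine110 peptide and 25 nM linked protease.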
# [9] = molecular target: Lysine-specific demethylase 5B (Homo sapiens) (UniProt Q9UGL1); test: Optimization screen for KDM5B Histone Demethylases FDH coupled qHTS against the LOPAC library (AID 1347166)
# Lysine-specific demethylase 5B (Homo sapiens), sequence (Q9UGL1 whole entry, looked up): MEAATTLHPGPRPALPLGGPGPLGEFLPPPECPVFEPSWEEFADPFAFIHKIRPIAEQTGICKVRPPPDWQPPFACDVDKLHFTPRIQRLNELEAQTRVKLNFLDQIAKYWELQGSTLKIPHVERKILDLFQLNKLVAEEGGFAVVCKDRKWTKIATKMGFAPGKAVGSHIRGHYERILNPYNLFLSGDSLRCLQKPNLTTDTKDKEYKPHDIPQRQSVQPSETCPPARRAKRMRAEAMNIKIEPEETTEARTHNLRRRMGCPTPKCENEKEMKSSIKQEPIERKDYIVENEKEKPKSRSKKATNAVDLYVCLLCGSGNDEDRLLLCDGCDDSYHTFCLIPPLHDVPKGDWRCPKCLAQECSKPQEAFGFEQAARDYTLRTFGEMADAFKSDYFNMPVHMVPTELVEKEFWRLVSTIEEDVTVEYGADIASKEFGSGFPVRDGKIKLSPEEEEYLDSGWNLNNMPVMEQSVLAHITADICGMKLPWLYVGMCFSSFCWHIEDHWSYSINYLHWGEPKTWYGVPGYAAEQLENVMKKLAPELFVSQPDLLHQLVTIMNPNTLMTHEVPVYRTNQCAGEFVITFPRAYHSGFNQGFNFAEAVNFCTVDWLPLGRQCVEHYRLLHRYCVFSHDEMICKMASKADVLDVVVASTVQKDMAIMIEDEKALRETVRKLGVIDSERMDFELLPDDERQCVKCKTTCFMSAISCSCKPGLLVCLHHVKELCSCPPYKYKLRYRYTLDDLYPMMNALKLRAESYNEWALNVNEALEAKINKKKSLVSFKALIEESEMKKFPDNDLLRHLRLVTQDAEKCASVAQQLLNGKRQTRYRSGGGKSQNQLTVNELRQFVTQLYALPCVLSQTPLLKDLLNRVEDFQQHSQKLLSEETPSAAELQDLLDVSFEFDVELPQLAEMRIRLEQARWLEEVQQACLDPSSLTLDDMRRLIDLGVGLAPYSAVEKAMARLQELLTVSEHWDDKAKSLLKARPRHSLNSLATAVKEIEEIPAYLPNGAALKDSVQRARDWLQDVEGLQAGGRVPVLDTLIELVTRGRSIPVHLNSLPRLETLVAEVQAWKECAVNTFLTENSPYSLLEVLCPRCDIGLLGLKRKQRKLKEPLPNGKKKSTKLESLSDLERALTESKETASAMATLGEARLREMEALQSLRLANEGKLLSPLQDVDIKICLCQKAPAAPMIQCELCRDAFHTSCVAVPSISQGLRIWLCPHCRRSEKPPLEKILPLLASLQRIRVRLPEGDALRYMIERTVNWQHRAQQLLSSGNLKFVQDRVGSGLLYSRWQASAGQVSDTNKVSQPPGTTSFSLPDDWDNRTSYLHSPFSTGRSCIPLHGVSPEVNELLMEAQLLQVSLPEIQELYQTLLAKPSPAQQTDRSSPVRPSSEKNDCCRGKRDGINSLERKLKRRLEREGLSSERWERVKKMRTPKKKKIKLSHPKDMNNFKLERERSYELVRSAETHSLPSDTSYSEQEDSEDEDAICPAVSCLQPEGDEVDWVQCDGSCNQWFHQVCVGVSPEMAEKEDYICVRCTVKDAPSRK
# Method in brief: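 KDM5BDeltaAP (200nM final) preincubated 10 min with compound, then 12.5uM H3K4Me3, 25uM a-ketoglutarate, ascorbate, Fe(II), NAD+ and FDH added; 50mM HEPES pH 7.5, 0.01% Tween-20. NADH fluorescence (340/450 nm) change over 30 min, room temperature.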
# [10] = OV-KATE Cancer Cell Toxicity qHTS against the NCATS CANVASS Library (AID 1347345)
# Method in brief: (§2)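 1000 cells/well seeded and rested 4 h at 37 °C before pin transfer of compounds in an 11-pnt series. Exposure 72 h at 37 °C/5% CO2; viability by CellTiter-Glo luminescence after 15 min at room temperature.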
# [11] = HPAF-II Cancer Cell Toxicity qHTS against the NCATS CANVASS Library (AID 1347346); also: nearly all actives have a fitted effect of over 55% in size
# Method in brief: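 HPAF-II cells at 1000 cells/well were treated with an 11-point concentration series for 72 hours at 37 degrees C. Viability read by CellTiter-Glo luminescence.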
# [12] = UWB1.289 Cancer Cell Toxicity qHTS against the NCATS CANVASS Library (AID 1347347); also: nearly all actives have a fitted effect of over 60% in size
# Method in brief: as §2
# [13] = OV-SAHO Cancer Cell Toxicity qHTS against the NCATS CANVASS Library (AID 1347348); also: nearly all actives have a fitted effect of over 55% in size
# Method in brief: as §2
# [14] = Panc-1005 Cancer Cell Toxicity qHTS against the NCATS CANVASS Library (AID 1347349); also: nearly all actives have a fitted effect of over 60% in size
# Method in brief: as §2
# [15] = SW1088 Cancer Cell Toxicity qHTS against the NCATS CANVASS Library (AID 1347350); also: nearly all actives have a fitted effect of over 75% in size
# Method in brief: as §2
# [16] = U-118MG Cancer Cell Toxicity qHTS against the NCATS CANVASS Library (AID 1347351)
# Method in brief: as §2
# [17] = COV-362 Cancer Cell Toxicity qHTS against the NCATS CANVASS Library (AID 1347352)
# Method in brief: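 Cells at 1000/well were given compound 4 h after plating in an 11-point series. Viability was read by CellTiter-Glo luminescence after 72 h at 37 degrees C.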
# [18] = A2780 Cisplatin Sensitive Ovarian Cancer Cell Toxicity qHTS against the NCATS CANVASS Library (AID 1347353); conditions: A2780 ovarian cancer viability, ATPLite luminescence, 72 h; at 46.1 µM (top of the series); also: nearly all actives have a fitted effect of over 60% in size
# Method in brief: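 A2780 cells, 750/well, settled 4 h at 37 °C, then treated with an 11-point compound series for 72 h. Viability was read as ATPLite luminescence after 10 min at room temperature, with bortezomib as control.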
# [19] = Confirmatory screen GU Rhodamine qHTS for Zika virus inhibitors qHTS (AID 1347157); conditions: purified enzyme assay, Rhodamine110 substrate fluorescence, 15 min; also: potency is read from the fitted curve at half-maximal effect; nearly all actives have a fitted effect of over 70% in size
# Method in brief: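 Unlinked NS2B/NS3, 25 nM; Rhod110 peptide, 1.5 microM; compounds, up to 114 microM. Reaction run 15 min at RT in 10 mM Tris-HCl pH 8.0, 0.01% Tween 20; kinetic fluorescence change fitted with a 4-parameter Hill model.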
# [20] = Tertiary RLuc qRT-PCR qHTS assay for Zika virus inhibitors (AID 1347169); also: top concentration of the series differs between compounds; nearly all actives have a fitted effect of over 55% in size
# Method in brief: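 Vero cells (1,000 per well) plated overnight at 37 degrees C, treated with compound in DMSO, then infected with recombinant ZIKV-RLuc (Cambodian) at MOI 1-2 for 48-72 hrs. Live-cell Renilla luciferase substrate added; luminescence read after 1-1.5 hrs.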
compound,measurement,setting,value
Oc1ccc([C@H]2CNCc3c2ccc(O)c3O)cc1O,outcome,[1],inactive
same,outcome,[2],inactive
same,Potency,[3],inactive
same,outcome,[4],inactive
same,outcome,[5],inactive
Clc1ccc(C(OCCN2CCCCC2)c2ccccc2)cc1 (stereo not drawn),Potency,[6],inactive
CN1CCc2cc(Cl)c(O)cc2[C@H]2c3ccccc3CC[C@@H]21,Potency,[6],inactive
Nc1ccccc1C(=O)OCC(O)CO (stereo not drawn),Potency,[6],16.1 µM (active)
CCc1ccc(C2CCNCC2)cc1,Potency,[6],inactive
CCN1CCCC1CNC(=O)C(O)(c1ccccc1)c1ccccc1 (stereo not drawn),Potency,[6],inactive
COP(=S)(OC)Oc1ccc(S(N)(=O)=O)cc1,Potency,[6],inactive
CCOP(=S)(OCC)O/N=C(\C#N)c1ccccc1,Potency,[6],inactive
CC(Cc1ccccc1)NCc1ccccc1Cl (stereo not drawn),Potency,[6],inactive
CCc1cc(OC)c(C[C@H](C)N)cc1OC,Potency,[6],inactive
Cc1cccc(Cc2cnc[nH]2)c1C,Potency,[6],inactive
C[C@@H]1CC[C@H]2[C@@H](C)C(=O)O[C@@H]3O[C@@]4(C)CC[C@@H]1[C@]32OO4,Potency,[6],inactive
CC1=C2[C@H]3OC(=O)[C@@H](C)[C@@H]3CC[C@@]2(C)C=CC1=O,Potency,[6],inactive
COc1cc(CC(C)N)cc2c1OCO2 (stereo not drawn),Potency,[6],inactive
CCOC(=O)C(c1c(O)c2ccccc2oc1=O)c1c(O)c2ccccc2oc1=O,Potency,[6],inactive
COc1cc(C[C@@H](C)N)c(OC)cc1Br,Potency,[6],inactive
COc1ccc2[nH]cc(CCN(C(C)C)C(C)C)c2c1,Potency,[6],inactive
CCC(=O)C(CCN(C)C)(c1ccccc1)c1ccccc1,Potency,[6],inactive
CC[C@H](O)C(C[C@H](C)N(C)C)(c1ccccc1)c1ccccc1,Potency,[6],inactive
CC(CC(C(N)=O)(c1ccccc1)c1ccccc1)N(C)C (stereo not drawn),Potency,[6],inactive
CNC(C)Cc1ccccc1OC (stereo not drawn),Potency,[6],inactive
CNC(=O)Oc1cccc2ccccc12,Potency,[6],inactive
CC(C)C(Br)C(=O)NC(N)=O (stereo not drawn),Potency,[6],inactive
CC[C@H]1C[C@@H]2C[C@H]3c4[nH]c5ccc(OC)cc5c4CCN(C2)[C@@H]13,Potency,[6],inactive
C[C@]12CC[C@H]3[C@@H](CCC4=CC(=O)CC[C@@H]43)[C@@H]1CC[C@@H]2O,Potency,[6],inactive
COc1cc(N)c(Cl)cc1C(=O)NC1CN2CCC1CC2 (stereo not drawn),Potency,[6],inactive
CCC1(CC)C(=O)NC(=O)NC1=O,Potency,[6],inactive
C[C@@H]1O[C@@H](O[C@@H]2C=C3CC[C@@H]4[C@H](CC[C@]5(C)[C@@H](c6ccc(=O)oc6)CC[C@]45O)[C@@]3(C)CC2)[C@H](O)[C@H](O)[C@H]1O,Potency,[6],inactive
COCC(=O)N(c1c(C)cccc1C)C(C)C(=O)OC (stereo not drawn),Potency,[6],inactive
CC(Cc1ccccc1)NCCCCl (stereo not drawn),Potency,[6],inactive
C[C@]12C=CC(=O)C=C1CC[C@@H]1[C@@H]2CC[C@@]2(C)[C@H]1CC[C@]2(C)O,Potency,[6],inactive
O=C(CBr)Nc1ccc(Cl)cc1C(=O)c1ccccc1F,Potency,[6],inactive
Sc1ccccc1Cl,Potency,[6],inactive
C[C@@H]1CN(C2CCC(C#N)(c3ccc(F)cc3)CC2)CC[C@]1(C(=O)O)c1ccccc1 (stereo partly drawn),Potency,[6],inactive
ClCCCN1CCN(c2cccc(Cl)c2)CC1,Potency,[6],inactive
C#C[C@]1(O)C=C[C@H]2[C@@H]3CCC4=CC(=O)CC[C@@H]4[C@H]3CC[C@@]21CC,Potency,[6],inactive
CNC(C)Cc1ccc2c(c1)OCO2 (stereo not drawn),Potency,[6],inactive
COc1cc(CC(C)N)c(OC)cc1Br (stereo not drawn),Potency,[6],inactive
CN(C)C(=S)SSC(=S)N(C)C,Potency,[6],inactive
CC(C)[N+](C)(CCC(C(N)=O)(c1ccccc1)c1ccccc1)C(C)C,Potency,[6],inactive
Oc1c(Br)cc(Br)cc1Br,Potency,[6],inactive
CC[C@H]1C[C@H]2[C@@H]3CCC4=CC(=O)CC[C@@H]4[C@H]3CC[C@]2(C)[C@H]1O,Potency,[6],inactive
same,outcome,[7],inactive
same,outcome,[8],inactive
CCN(CC)C(C)C(=O)c1ccccc1 (stereo not drawn),Potency,[6],inactive
C[C@]12CC[C@H](O)CC1=CC[C@@H]1[C@@H]2CC[C@]2(C)C(=O)CC[C@@H]12,Potency,[6],inactive
same,outcome,[7],inactive
same,outcome,[8],inactive
NC(=O)CN1CCCC1=O,outcome,[9],inactive
CCOC(=O)NC(C)(C)Cc1ccc(Cl)cc1,Potency,[6],inactive
same,outcome,[7],inactive
same,outcome,[8],inactive
CCC(=O)OC1(c2ccccc2)CCN(C)CC1,Potency,[6],inactive
O=C(CCl)c1ccc(Cl)cc1Cl,Potency,[6],inactive
CC(C)=CCN1CC[C@@]2(C)c3cc(O)ccc3C[C@@H]1[C@@H]2C,Potency,[6],inactive
same,outcome,[4],inactive
same,outcome,[5],inactive
CCCCC1C(=O)NC(=O)N(C2CCCCC2)C1=O (stereo not drawn),Potency,[6],inactive
same,outcome,[8],inactive
CN(C)CCc1c[nH]c2ccccc12,Potency,[6],inactive
same,outcome,[8],inactive
same,outcome,[10],inactive
same,outcome,[11],inactive
same,outcome,[12],inactive
same,outcome,[13],inactive
same,outcome,[14],inactive
same,outcome,[15],inactive
same,outcome,[16],inactive
same,outcome,[17],inactive
same,outcome,[18],inactive
Cc1nnc2n1-c1sc(CCc3ccc(CC(C)C)cc3)cc1C(c1ccccc1Cl)=NC2C (stereo not drawn),Potency,[19],44.1 µM (active)
same,outcome,[7],inactive
same,Potency,[3],44.1 µM (active)
same,outcome,[20],inactive
